# “And” between values parts separate entries of the source, which are not always exact repeats. Equal entries are not always repeated. Inconclusive results are not listed. More than one record can exist for a structure, and the calls need not agree. The source made the active and inactive calls. How the source made its calls, unless noted: active means hit-call score of the fitted dose curve at least 0.9, where 1 is the maximum; inactive means score below 0.9.
# Test system: not listed separately
# Experiment: CCTE_Shafer_MEA_dev_active_electrodes_number: CCTE's Neural Network Formation Assay for Number of Active Electrodes, Shafer Lab (AID 2284040; active means hit-call score of the fitted dose curve at least 0.9, where 1 is the maximum;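 on AC50: potency for loss of active electrodes versus DMSO so lower counts are hits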)
# How it was run: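 Developing rat cortical networks on MEAs, exposed DIV 0–12. Value is the AUC of active-electrode counts (≥5 spikes/min) from days 5, 7, 9, 12, relative to DMSO.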
Structure (SMILES),AC50,outcome
O=C(Nc1ccccc1-c1ccc(Cl)cc1)c1cccnc1Cl,9.92 µM (active),inactive
CCOP(=O)(OCC)Oc1nc(Cl)c(Cl)cc1Cl,904 nM (active) and 8.09 µM (active),inactive
CCOC(=O)C(C)OC(=O)c1cc(Oc2ccc(C(F)(F)F)cc2Cl)ccc1[N+](=O)[O-] (stereo not drawn),,inactive
CC(C)=CC1C(C(=O)OCc2coc(Cc3ccccc3)c2)C1(C)C (stereo not drawn),,inactive
COP(=S)(OC)Oc1ccc([N+](=O)[O-])c(C)c1,,inactive
C=C(C)CN(CC)c1c([N+](=O)[O-])cc(C(F)(F)F)cc1[N+](=O)[O-],16.9 µM (active),
CCSC(=O)N1CCCCCC1,3.42 µM (active),
CC1(C)C(C=C(Cl)Cl)C1C(=O)OC(C#N)c1cccc(Oc2ccccc2)c1 (stereo not drawn),9 µM (active),inactive
CS(=O)(=O)c1cc(C(F)(F)F)ccc1C(=O)c1cnoc1C1CC1,,inactive

# Molecular target: Estrogen receptor (Homo sapiens) (UniProt P03372)
# Sequence (P03372 whole entry, looked up): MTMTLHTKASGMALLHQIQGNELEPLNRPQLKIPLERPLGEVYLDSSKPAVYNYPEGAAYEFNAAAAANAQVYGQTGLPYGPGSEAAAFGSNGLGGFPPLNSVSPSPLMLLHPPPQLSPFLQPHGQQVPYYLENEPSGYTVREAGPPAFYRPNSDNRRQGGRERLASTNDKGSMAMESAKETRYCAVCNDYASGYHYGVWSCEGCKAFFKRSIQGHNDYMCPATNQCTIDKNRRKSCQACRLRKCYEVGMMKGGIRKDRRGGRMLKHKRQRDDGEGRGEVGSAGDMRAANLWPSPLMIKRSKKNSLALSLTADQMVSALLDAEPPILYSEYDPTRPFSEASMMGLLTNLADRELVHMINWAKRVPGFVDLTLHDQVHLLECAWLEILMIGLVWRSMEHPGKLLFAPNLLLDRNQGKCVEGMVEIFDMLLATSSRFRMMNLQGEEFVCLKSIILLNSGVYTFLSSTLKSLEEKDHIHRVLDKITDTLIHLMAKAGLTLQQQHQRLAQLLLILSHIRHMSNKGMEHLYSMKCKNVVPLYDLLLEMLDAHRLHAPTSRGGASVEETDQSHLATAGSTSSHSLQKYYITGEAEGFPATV
# Experiment: CCTE_Deisenroth_AIME_384WELL_LUC_Shift: CCTE's 384-well Estrogen Receptor Transactivation Assay with AIME metabolic competence data shift (ERTA luciferase; difference in metabolism positive and negative), Deisenroth Lab (AID 2284041);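 further: shift is response with S9 minus without S9 so positive means metabolism raised ER signal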
# How it was run: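 Chemicals (0.002–200 uM, 10 points) pre-incubated 2 h with alginate-encapsulated induced male Sprague Dawley rat liver S9 or S9-free, then medium applied 24 h to VM7Luc4E2 cells; luciferase. Endpoint is per-concentration difference, S9-positive minus negative.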
Structure (SMILES),outcome,AC50
COCC(C)N(C(=O)CCl)c1c(C)csc1C (stereo not drawn),inactive,
CC(C)N1C(=O)c2ccccc2NS1(=O)=O,inactive,
O=C(Nc1ccccc1-c1ccc(Cl)cc1)c1cccnc1Cl,inactive,
O=c1n(Cl)c(=O)n(Cl)c(=O)n1Cl,inactive,
CNC(=O)N(C)c1nnc(C(C)(C)C)s1,inactive,
COC(=O)NC(=S)Nc1ccccc1NC(=S)NC(=O)OC,inactive,
COc1cc(OC)nc(NC(=O)NS(=O)(=O)c2ncccc2OCC(F)(F)F)n1,inactive,
N#Cc1c(Cl)cccc1Cl,inactive,
COCc1cnc(C2=NC(C)(C(C)C)C(=O)N2)c(C(=O)O)c1 (stereo not drawn),inactive,
CCOP(=O)(OCC)Oc1nc(Cl)c(Cl)cc1Cl,inactive,
CCOC(=O)C(C)OC(=O)c1cc(Oc2ccc(C(F)(F)F)cc2Cl)ccc1[N+](=O)[O-] (stereo not drawn),inactive,
Cc1cc(C)nc(Nc2ccccc2)n1,inactive,
COP(=S)(OC)Oc1ccc([N+](=O)[O-])c(C)c1,inactive,
C=C(C)CN(CC)c1c([N+](=O)[O-])cc(C(F)(F)F)cc1[N+](=O)[O-],inactive,
COP(=S)(OC)SCn1nnc2ccccc2c1=O,inactive,
Nc1c(Cl)c(Cl)nc(C(=O)O)c1Cl,,5.4 µM (active)
CCSC(=O)N1CCCCCC1,inactive,
CN=C=S,inactive,
CCOP(=S)(OCC)Oc1nc(Cl)n(C(C)C)n1,inactive,
CC1(C)CON(Cc2ccccc2Cl)C1=O,,37.7 µM (active)
CC1(C)C(C=C(Cl)Cl)C1C(=O)OC(C#N)c1cccc(Oc2ccccc2)c1 (stereo not drawn),inactive,
CS(=O)(=O)c1cc(C(F)(F)F)ccc1C(=O)c1cnoc1C1CC1,inactive,
CCCC(=NOCC)C1=C(O)CC(CC(C)SCC)CC1=O (stereo not drawn),inactive,
Cc1ccc(N=CN(C)C=Nc2ccc(C)cc2C)c(C)c1,inactive,
CC(C)N1C(=O)N(c2ccccc2)CSC1=NC(C)(C)C,inactive,
Nc1cnn(-c2ccccc2)c(=O)c1Cl,inactive,

# From PubChem BioAssay (EPA / NIEHS)
